Here are results for 16 compounds from ChEMBL document CHEMBL2218924, “A broad activity screen in support of a chemogenomic map for kinase signalling research and drug discovery” (Biochem J, 2013).

For assay [1], the target named is Mitogen-activated protein kinase 11 (Homo sapiens) (UniProt Q15759). The note with it: at 1 µM.
Assay [2] has the same target. Conditions: at 10 µM.
The target in assay [3] is T1, Mitogen-activated protein kinase 13 (Homo sapiens) (UniProt O15264).
T1 sequence (whole entry): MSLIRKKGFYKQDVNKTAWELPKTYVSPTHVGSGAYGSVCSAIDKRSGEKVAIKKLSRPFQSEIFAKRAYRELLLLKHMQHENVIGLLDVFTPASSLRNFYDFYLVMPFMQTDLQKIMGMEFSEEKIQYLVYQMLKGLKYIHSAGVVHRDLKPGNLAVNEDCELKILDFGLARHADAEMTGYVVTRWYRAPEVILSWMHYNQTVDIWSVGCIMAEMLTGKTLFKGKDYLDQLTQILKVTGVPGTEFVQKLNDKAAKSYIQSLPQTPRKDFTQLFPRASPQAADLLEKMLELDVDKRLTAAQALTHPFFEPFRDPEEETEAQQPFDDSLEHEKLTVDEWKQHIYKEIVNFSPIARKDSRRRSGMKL
The note with it: at 1 µM.

Assay [4] concerns the target T1, Mitogen-activated protein kinase 13 (Homo sapiens). Conditions: at 10 µM.
Assay [5] addresses T2, Serine/threonine-protein kinase Sgk1 (Homo sapiens) (UniProt O00141).
T2 sequence (whole entry): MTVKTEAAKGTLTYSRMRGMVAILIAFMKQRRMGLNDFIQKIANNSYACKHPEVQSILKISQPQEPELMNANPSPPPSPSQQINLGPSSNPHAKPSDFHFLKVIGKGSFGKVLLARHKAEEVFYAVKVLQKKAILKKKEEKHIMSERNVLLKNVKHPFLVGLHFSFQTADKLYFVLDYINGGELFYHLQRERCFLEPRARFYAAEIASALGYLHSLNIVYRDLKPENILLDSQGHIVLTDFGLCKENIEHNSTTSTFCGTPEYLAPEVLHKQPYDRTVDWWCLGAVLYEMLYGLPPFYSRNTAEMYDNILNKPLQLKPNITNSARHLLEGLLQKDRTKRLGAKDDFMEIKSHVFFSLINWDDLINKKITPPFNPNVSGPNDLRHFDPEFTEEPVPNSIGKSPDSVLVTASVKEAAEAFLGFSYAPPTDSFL
The note with it: at 1 µM.

For assay [6], the target named is T2, Serine/threonine-protein kinase Sgk1 (Homo sapiens). Conditions: at 10 µM.
The target in assay [7] is T3, Serine/threonine-protein kinase Sgk2 (Homo sapiens) (UniProt Q9HBY8).
T3 sequence (whole entry): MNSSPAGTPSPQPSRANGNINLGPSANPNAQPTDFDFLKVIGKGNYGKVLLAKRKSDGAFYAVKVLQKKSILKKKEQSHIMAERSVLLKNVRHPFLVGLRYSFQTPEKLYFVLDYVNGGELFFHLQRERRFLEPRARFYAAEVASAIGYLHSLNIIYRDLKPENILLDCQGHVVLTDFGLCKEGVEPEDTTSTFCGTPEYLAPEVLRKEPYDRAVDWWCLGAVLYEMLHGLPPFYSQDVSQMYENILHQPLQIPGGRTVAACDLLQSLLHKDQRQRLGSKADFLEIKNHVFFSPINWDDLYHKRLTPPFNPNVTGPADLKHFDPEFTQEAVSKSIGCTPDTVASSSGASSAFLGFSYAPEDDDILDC
Conditions: at 1 µM.

The target in assay [8] is T3, Serine/threonine-protein kinase Sgk2 (Homo sapiens). The note with it: at 10 µM.
Assay [9] concerns the target T4, Serine/threonine-protein kinase Sgk3 (Homo sapiens) (UniProt Q96BR1).
T4 sequence (whole entry): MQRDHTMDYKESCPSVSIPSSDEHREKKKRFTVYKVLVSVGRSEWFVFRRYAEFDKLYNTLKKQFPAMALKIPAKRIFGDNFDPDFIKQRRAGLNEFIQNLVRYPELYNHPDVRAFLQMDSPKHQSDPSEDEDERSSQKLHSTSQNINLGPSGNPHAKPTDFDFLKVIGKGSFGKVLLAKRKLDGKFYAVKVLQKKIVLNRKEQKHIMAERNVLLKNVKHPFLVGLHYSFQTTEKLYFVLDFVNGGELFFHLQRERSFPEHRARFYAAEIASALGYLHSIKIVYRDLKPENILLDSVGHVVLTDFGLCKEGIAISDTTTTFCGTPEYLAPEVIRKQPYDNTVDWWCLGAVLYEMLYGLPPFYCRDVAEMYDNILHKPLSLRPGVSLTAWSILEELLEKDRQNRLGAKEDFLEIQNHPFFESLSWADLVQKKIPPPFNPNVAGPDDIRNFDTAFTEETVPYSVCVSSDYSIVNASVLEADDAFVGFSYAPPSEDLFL
Conditions: at 10 µM.

The target of assay [10] is Serine/threonine-protein kinase SIK1 (Homo sapiens) (UniProt P57059). Conditions: at 1 µM.
Sequence of Serine/threonine-protein kinase SIK1 (Homo sapiens) (P57059 whole entry): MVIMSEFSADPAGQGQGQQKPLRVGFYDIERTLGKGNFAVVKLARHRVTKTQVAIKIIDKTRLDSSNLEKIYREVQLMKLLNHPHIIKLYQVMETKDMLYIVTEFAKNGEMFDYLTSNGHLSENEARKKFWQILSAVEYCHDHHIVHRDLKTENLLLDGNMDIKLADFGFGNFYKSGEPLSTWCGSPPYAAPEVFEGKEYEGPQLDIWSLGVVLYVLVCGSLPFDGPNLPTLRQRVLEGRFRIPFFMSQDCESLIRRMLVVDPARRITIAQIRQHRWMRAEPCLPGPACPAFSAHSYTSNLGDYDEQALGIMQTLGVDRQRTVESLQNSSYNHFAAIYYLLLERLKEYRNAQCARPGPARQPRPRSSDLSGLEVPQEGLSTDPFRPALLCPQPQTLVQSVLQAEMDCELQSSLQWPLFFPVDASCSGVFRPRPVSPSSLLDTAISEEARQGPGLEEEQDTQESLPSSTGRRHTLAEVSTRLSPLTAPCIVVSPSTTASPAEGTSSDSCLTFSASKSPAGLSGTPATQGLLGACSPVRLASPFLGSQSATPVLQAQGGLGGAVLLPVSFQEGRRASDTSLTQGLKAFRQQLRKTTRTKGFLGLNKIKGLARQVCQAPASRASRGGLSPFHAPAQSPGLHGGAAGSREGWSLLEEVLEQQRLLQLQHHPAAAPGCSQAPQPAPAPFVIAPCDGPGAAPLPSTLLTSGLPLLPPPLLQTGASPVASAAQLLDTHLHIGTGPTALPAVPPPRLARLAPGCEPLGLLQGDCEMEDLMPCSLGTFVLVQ

Molecules are shown by their SMILES.

Sequence of Mitogen-activated protein kinase 11 (Homo sapiens) (Q15759 whole entry): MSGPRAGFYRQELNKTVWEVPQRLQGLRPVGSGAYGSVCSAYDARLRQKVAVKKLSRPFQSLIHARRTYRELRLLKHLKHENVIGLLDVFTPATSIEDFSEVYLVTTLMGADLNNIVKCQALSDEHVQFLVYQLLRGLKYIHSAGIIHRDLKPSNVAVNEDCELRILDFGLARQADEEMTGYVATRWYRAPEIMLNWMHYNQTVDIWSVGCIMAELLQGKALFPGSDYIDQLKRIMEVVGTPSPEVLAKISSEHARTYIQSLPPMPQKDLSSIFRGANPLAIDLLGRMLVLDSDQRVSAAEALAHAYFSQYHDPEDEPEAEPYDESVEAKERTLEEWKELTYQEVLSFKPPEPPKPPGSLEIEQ

Regarding `c1ccc(-c2n[nH]c3c2oc2ccccc23)cc1`, the residual activity in assay [1] stood at 97%; in [2] it was 84%; in [3], 86%; in [4], 63%; in assay [5], 99%; in assay [6], 114%. In addition, the residual activity in [7] came out at 94%; in assay [8], 72%; in [9] it was 98%; in assay [10], 82%.
For the compound `O=C1NC(=O)/C(=C\c2ccc3nccnc3c2)S1`, the residual activity in assay [1] stood at 95%; in [2], 102%; in assay [3], 93%; in assay [4] it was 50%; in assay [5] it was 118%; in [6], 73%. Besides, the residual activity in assay [7] was determined as 103%; in assay [8] it was 75%; in assay [9] it was 93%; in [10], 74%.
On to `Nc1ccc2ncnc(NCCc3ccc(Oc4ccccc4)cc3)c2c1`, for which the residual activity is 107% in [1]; 101% in assay [2]; 112% in assay [3]; 96% in assay [4]; 88% in assay [5]; 125% in assay [6]. The residual activity in assay [7] came to 110%; in assay [8] it was 74%; in assay [9], 86%; in [10], 112%.
Turning to `CC#CC(=O)Nc1cc2c(Nc3ccc(F)c(Cl)c3)ncnc2cn1`, the residual activity was 90% in [1]; 86% in [2]; 107% in [3]; 96% in assay [4]; 95% in [5]; 106% in assay [6]. Moreover, the residual activity in assay [7] worked out at 100%; in assay [8] it was 77%; in assay [9], 88%; in assay [10], 81%.
For the compound `O=C(Nc1cccc(Nc2cc(Nc3cccc(C(F)(F)F)c3)ncn2)c1)C1CC1`, the residual activity in assay [1] was determined as 92%; in assay [2], 48%; in assay [3], 107%; in assay [4] it was 97%; in [5], 112%; in assay [6], 85%. The residual activity turned out to be 83% in assay [7], 69% in assay [8], 128% in [9] and 107% in assay [10].
Regarding `O=C1NC(=O)c2cc(Nc3ccc(F)cc3)c(Nc3ccc(F)cc3)cc21`, the residual activity is 95% in assay [1]; 72% in assay [2]; 98% in [3]; 89% in assay [4]; 108% in assay [5]; 76% in assay [6]. The residual activity in [7] turned out to be 97%; in [8], 67%; in assay [9], 96%; in [10], 98%.
Consider `COc1ccc(CNc2nc(N(CCO)CCO)nc3c2ncn3C(C)C)cc1`, for which the residual activity worked out at 100% in [1]; 92% in [2]; 100% in assay [3]; 105% in assay [4]; 73% in assay [5]; 116% in [6]. Further, the residual activity in assay [7] was 107%; in [8], 80%; in assay [9], 85%; in assay [10], 93%.
For `Nc1n[nH]c2nnc(-c3c(-c4ccccc4)nn4ccccc34)cc12`, the residual activity is 94% in [1]; 66% in assay [2]; 99% in [3]; 88% in [4]; 95% in assay [5]; 123% in [6]. Moreover, the residual activity in [7] was determined as 87%; in assay [8] it was 64%; in [9], 80%; in [10], 85%.
Turning to `CO[C@H]1C[C@@H]2CC[C@@H](C)[C@@](O)(O2)C(=O)C(=O)N2CCCC[C@H]2C(=O)O[C@H]([C@H](C)C[C@@H]2CC[C@@H](O)[C@H](OC)C2)CC(=O)[C@H](C)/C=C(\C)[C@@H](O)[C@@H](OC)C(=O)[C@H](C)C[C@H](C)/C=C/C=C/C=C/1C`, the residual activity turned out to be 97% in [1]; 103% in [2]; 110% in [3]; 95% in assay [4]; 93% in assay [5]; 213% in assay [6]. The residual activity in assay [7] came to 124%; in assay [8], 149%; in assay [9], 148%; in [10], 101%.
Regarding `CC(=O)O/N=C1\C(=C2\C(=O)Nc3cc(Br)ccc32)Nc2ccccc21`, the residual activity in assay [1] came out at 94%; in [2] it was 100%; in assay [3], 99%; in assay [4], 89%; in assay [5] it was 69%; in [6], 56%. Also, the residual activity in [7] is 83%; in assay [8] it was 48%; in assay [9], 65%; in [10], 57%.
As to `COc1cc2ncnc(Nc3ccc(O)c(Br)c3)c2cc1OC`, the residual activity in [1] is 93%; in assay [2], 58%; in assay [3] it was 111%; in [4], 83%; in assay [5], 71%; in assay [6], 87%. The residual activity in [7] is 62%; in assay [8] it was 48%; in assay [9] it was 86%; in assay [10], 90%.
Consider `CCC(=O)Nc1ccc2ncnc(Nc3cccc(Br)c3)c2c1`, for which the residual activity in assay [1] stood at 91%; in [2], 88%; in [3] it was 100%; in [4] it was 102%; in assay [5], 107%; in [6], 114%. The residual activity in assay [7] turned out to be 105%; in assay [8], 77%; in [9], 95%; in assay [10], 68%.
Turning to `Cc1nc(-c2ccccc2)c(-c2ccncc2)o1`, the residual activity amounted to 105% in assay [1]; 58% in assay [2]; 107% in assay [3]; 103% in [4]; 107% in assay [5]; 86% in assay [6]. The residual activity in assay [7] was 126%; in assay [8], 89%; in [9], 91%; in assay [10] it was 138%.
Turning to `COc1ccc(OC)c2c(=S)c3ccccc3[nH]c12`, the residual activity in [1] worked out at 112%; in [2], 96%; in [3] it was 104%; in assay [4], 97%; in assay [5] it was 90%; in assay [6] it was 82%. Besides, the residual activity in [7] came to 97%; in assay [8], 93%; in [9], 83%; in assay [10], 118%.
Consider `CC[n+]1c(/C=C/N(C)c2ccccc2)n(-c2ccccc2)c2ccc(-c3nc4ccccc4s3)cc21`, for which the residual activity in assay [1] stood at 107%; in assay [2], 101%; in [3], 105%; in assay [4] it was 97%; in [5] it was 118%; in [6], 65%. The residual activity in assay [7] was 109%; in [8], 80%; in assay [9], 69%; in assay [10], 115%.
Regarding `N#C/C(=C(\N)Sc1ccc(N)cc1)c1ccccc1C(F)(F)F`, the residual activity in assay [1] is 104%; in assay [2] it was 101%; in assay [3] it was 95%; in [4], 90%; in [5], 81%; in [6], 98%. The residual activity in assay [7] came to 100%; in [8] it was 117%; in [9], 93%; in assay [10], 104%.
